Source: PubChem BioAssay (NCI)
About 79,000 compounds went through this panel and 15% of them were active in at least one assay; those are over-represented in the sample as a whole. Active and inactive are the calls of the source. Rule as the data show it: active = growth inhibition above about 70%; inactive = the rest.

How the values were obtained:
[1] = NCI Yeast Anticancer Drug Screen. Data for the rad52 strain (AID 147);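 also: 0% = growth of vehicle-treated control cultures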; conditions: S. cerevisiae rad52 mutant growth inhibition, hits give high values
How it was run: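 Growth of repair-deficient yeast cells was compared between compound-treated and vehicle-treated cultures to give percent inhibition.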

[2] = NCI Yeast Anticancer Drug Screen. Data for the wt1 strain (AID 149);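 also: 0% = growth of vehicle-treated wt1 cultures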; conditions: S. cerevisiae wt1 strain (SPY 50644) growth inhibition, hits give high values
How it was run: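 wt1 yeast, compound-treated; % growth inhibition vs vehicle control.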

[3] = NCI Yeast Anticancer Drug Screen. Data for the rad50EPP+ strain (AID 151);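 also: 0% = growth of vehicle-treated control cultures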; conditions: S. cerevisiae rad50 mutant strain, hits give high values
How it was run: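 Measured: growth inhibition of rad50EPP+ yeast. Reference: vehicle-treated controls. Screen uses strains with defined genetic alterations in DNA damage repair or cell cycle control.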

[4] = NCI Yeast Anticancer Drug Screen. Data for the mgt1 strain (AID 153); conditions: S. cerevisiae mgt1 mutant growth inhibition, hits give high values
How it was run: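 Compounds were applied to mgt1 mutant yeast, and growth was then compared against vehicle-treated control cultures to give percent inhibition.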

[5] = NCI Yeast Anticancer Drug Screen. Data for the rad50 strain (AID 155);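 also: 0% = growth of vehicle-only cultures of the same strain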; conditions: S. cerevisiae rad50 strain growth inhibition, hits give high values
How it was run: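 Genetically altered yeast (DNA repair pathway); compound treatment; growth inhibition vs vehicle ctrl.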

[6] = NCI Yeast Anticancer Drug Screen. Data for the mec2-1 strain (AID 157); conditions: S. cerevisiae mec2-1 strain, hits give high values
How it was run: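 Compounds were applied to mec2-1 yeast cells. Their growth was then compared with that of vehicle-treated cultures to give growth inhibition.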

[7] = NCI Yeast Anticancer Drug Screen. Data for the rad14 strain (AID 159);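 also: 0% = growth of vehicle-treated control cultures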; conditions: S. cerevisiae rad14 strain growth inhibition, hits give high values
How it was run: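 Test compounds were applied to a repair-deficient yeast strain. Its growth was then compared with that of cultures given vehicle alone, and inhibition was expressed relative to those controls.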

[8] = NCI Yeast Anticancer Drug Screen. Data for the sgs1 mgt1 strain (AID 161);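 also: 0% = growth of cultures given vehicle only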; conditions: S. cerevisiae sgs1 mgt1 strain, hits give high values
How it was run: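 Growth of a repair-deficient yeast mutant was monitored after compound treatment and expressed as inhibition relative to vehicle-treated cultures.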

[9] = NCI Yeast Anticancer Drug Screen. Data for the CLN2oe strain (AID 163);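 also: 0% = growth of vehicle-only control cultures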; conditions: S. cerevisiae CLN2oe strain, hits give high values
How it was run: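 Cells of an engineered yeast line with disturbed cell-cycle regulation are treated with compound. Inhibition of growth is then calculated relative to the vehicle-treated reference.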

[10] = NCI Yeast Anticancer Drug Screen. Data for the cln2 rad14 strain (AID 165);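 also: 0% = growth equal to vehicle treated cultures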; conditions: S. cerevisiae cln2 rad14 strain, hits give high values
How it was run: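 Strain: cln2 rad14 yeast, altered in cell cycle control and DNA damage repair. Read-out: growth inhibition vs vehicle.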

[11] = NCI Yeast Anticancer Drug Screen. Data for the bub3 strain (AID 167); conditions: S. cerevisiae bub3 mutant strain, hits give high values
How it was run: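 Yeast carrying a defined mutation is treated with each compound, and growth is compared with that of vehicle-exposed cells to give inhibition.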

[12] = NCI Yeast Anticancer Drug Screen. Data for the wt2 strain (AID 169);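 also: 0% = growth of vehicle-treated yeast cultures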; conditions: S. cerevisiae wt2 strain growth inhibition, hits give high values
How it was run: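 Growth of compound-treated yeast is measured and expressed as inhibition relative to vehicle-only controls.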

[13] = NCI Yeast Anticancer Drug Screen. Data for the mlh1 strain (AID 171);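 also: 0% = growth of vehicle-treated control cultures of the same strain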; conditions: S. cerevisiae mlh1 strain growth inhibition, hits give high values
How it was run: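 Test agents were incubated with yeast bearing a defined DNA damage repair or cell cycle control alteration; values are growth inhibition normalised to vehicle-treated cultures.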

[14] = NCI Yeast Anticancer Drug Screen. Data for the sgs1 strain (AID 173);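 also: 0% = growth of vehicle-only control cultures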; conditions: S. cerevisiae sgs1 mutant, hits give high values
How it was run: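 Strain with an altered DNA repair or cell cycle pathway exposed to compound. Growth then measured. Value = inhibition versus vehicle control.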

[15] = NCI Yeast Anticancer Drug Screen. Data for the mlh1 rad18 strain (AID 175); conditions: S. cerevisiae mlh1 rad18 strain growth inhibition, hits give high values
How it was run: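 A repair-deficient yeast strain is exposed to test compound, and growth is scored relative to vehicle-treated controls.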

[16] = NCI Yeast Anticancer Drug Screen. Data for the rad18 strain (AID 177); conditions: S. cerevisiae rad18 mutant growth inhibition, hits give high values
How it was run: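 DNA-repair-defective yeast; compound treatment; growth inhibition scored against vehicle.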

[17] = at 5.0 µM (retest, dose inferred, filed as 0.5)
[18] = at 50.0 µM (retest, dose inferred, filed as 5.0)

Measured: growth inhibition

O=S(=O)(O)c1ccc(Cl)cc1.[Cd]
inactive: [1]; at 1.2 µM 3% | [1]; at 3.7 µM 9% | [1]; at 11.0 µM 35% | [1]; at 33.0 µM 50% | [1]; at 100.0 µM 66% | [2]; at 1.2 µM 2% | [2]; at 3.7 µM 11% | [2]; at 11.0 µM 25% | [2]; at 33.0 µM 55% | [3]; at 1.2 µM 9% | [3]; at 3.7 µM 14% | [3]; at 11.0 µM 23% | [3]; at 33.0 µM 56% | [4]; at 1.2 µM 0% | [4]; at 3.7 µM 15% | [4]; at 11.0 µM 27% | [4]; at 33.0 µM 55% | [5]; at 1.2 µM -2% | [5]; at 3.7 µM 15% | [5]; [17] 25% | [5]; at 11.0 µM 47% | [5]; [18] 46% | [5]; at 50.0 µM 57.1% | [6]; at 1.2 µM -2% | [6]; at 3.7 µM 5% | [6]; [17] 6% | [6]; at 11.0 µM 14% | [6]; at 33.0 µM 25% | [6]; [18] 46% | [6]; at 50.0 µM 39.4% | [6]; at 100.0 µM 37% | [7]; at 1.2 µM -2% | [7]; at 3.7 µM 18% | [7]; at 11.0 µM 48% | [8]; [17] 23% | [8]; [18] 53% | [8]; at 50.0 µM 50.5% | [9]; at 1.2 µM -18% | [9]; at 3.7 µM -17% | [9]; at 11.0 µM -6% | [9]; at 33.0 µM 8% | [9]; at 100.0 µM 20% | [10]; [17] 8% | [10]; [18] 11% | [10]; at 50.0 µM 21.4% | [11]; at 1.2 µM -8% | [11]; at 3.7 µM 8% | [11]; [17] -6% | [11]; at 11.0 µM 6% | [11]; at 33.0 µM 19% | [11]; [18] 27% | [11]; at 50.0 µM 2.7% | [11]; at 100.0 µM 30% | [12]; at 1.2 µM 2% | [12]; at 3.7 µM 11% | [12]; at 11.0 µM 20% | [12]; at 33.0 µM 32% | [12]; at 100.0 µM 44% | [13]; at 1.2 µM -1% | [13]; at 3.7 µM 7% | [13]; at 11.0 µM 17% | [13]; at 33.0 µM 50% | [14]; at 1.2 µM 2% | [14]; at 3.7 µM 10% | [14]; at 11.0 µM 17% | [14]; at 33.0 µM 29% | [14]; at 100.0 µM 44% | [15]; [17] 24% | [15]; [18] 47% | [15]; at 50.0 µM 59% | [16]; at 1.2 µM 0% | [16]; at 3.7 µM 8% | [16]; at 11.0 µM 23% | [16]; at 33.0 µM 44% | [16]; at 100.0 µM 51%
active: [2]; at 100.0 µM 73% | [3]; at 100.0 µM 75% | [4]; at 100.0 µM 77% | [5]; at 33.0 µM 73% | [5]; at 100.0 µM 84% | [7]; at 33.0 µM 71% | [7]; at 100.0 µM 86% | [13]; at 100.0 µM 82%
